The whole screen tested about 69,000 compounds, of which about 8,600 (12%) showed an effect of 50% or more. The entries come from a sample that favours strong results as a whole.

The assay relates to Plasmodium berghei. The assay is described as follows: Screen against P. berghei liver stage (PbLuc), transformed with Luciferase, at 10uM. The assay is classed as functional, HepG2. The note with it: tested at 10 uM.
As for `COc1ccccc1CN(C)c1nc2c(cnn2C)c(=O)[nH]1`, the INHIBITION is given as 27.9%.

As to `CC(NC(=O)NCCCn1cccn1)c1ccc2c(c1)OCCCO2` (stereo not given), the INHIBITION worked out at -6.7%.

`CCN(CC)C(CNS(=O)(=O)c1ccc(C(=O)NC)cc1)c1ccco1` (stereo not given): the INHIBITION is recorded as 12.6%.

On to `Clc1ccc(-n2cc(CNC3CCc4ncnn4C3)cn2)cc1` (stereo not given), for which the INHIBITION worked out at 51.3%.

With `Cc1nc(C)c(CCNC(Cc2ccncc2)C(F)(F)F)s1` (stereo not given), the INHIBITION was 48.5%.

Take `CN(C)c1ncc(CNC(=O)Nc2ccccc2F)n1C`: the INHIBITION was 48.9%.

For the compound `O=C(CCOc1ccccc1F)N1CCCCC1Cn1cccn1` (stereo not given), the INHIBITION came out at -21.5%.

As to `CC(C)c1nn(C)c(N(C)C)c1CNC1CCCOc2ccccc21` (stereo not given), the INHIBITION was 35.4%.

Take `Cc1cccc(C2CCCN2Cc2nc(N)nc(N(C)C)n2)c1C` (stereo not given): the INHIBITION amounted to 35.2%.

`Nc1nnc(CCCNc2ncnc3c2CCN(C(=O)C2CC2)C3)s1`: the INHIBITION worked out at -45%.

As for `CN(C)S(=O)(=O)NCc1cccnc1Oc1ccc(F)cc1F`, the INHIBITION amounted to 31.7%.

For `Cc1cc(N2CCC(n3cc(CN4CCC[C@@H]4CO)nn3)CC2)ccn1`, the INHIBITION turned out to be 68.9%.

On to `Cc1n[nH]c(-c2ccc(NC(=O)C(C)(C)N3CCN(C)CC3)cc2)n1`, for which the INHIBITION amounted to -25.6%.

For `CC(=O)N1CCCC1(C(=O)N1CCCC1)c1cnccn1` (stereo not given), the INHIBITION was 6.35%.

As for `CCc1ccc(NC(=O)C2CCN(C(=O)COC)CC2)cc1`, the INHIBITION is reported as 39.3%.

For `N#Cc1cccc(CN2CC3(CCCCN3c3cncnc3)CC2=O)c1` (stereo not given), the INHIBITION is 27.5%.

On to `CCC(CC)CS(=O)(=O)NC(=O)C1CCC1`, for which the INHIBITION is recorded as 7.49%.

Take `Cc1cc(CN2Cc3ccccc3CC2c2nnc(C)o2)no1` (stereo not given): the INHIBITION is reported as 7.67%.

As for `Cc1cccc(CO[C@@H]2CC[C@H]3[C@H]2OCCN3Cc2ccsc2)n1`, the INHIBITION was determined as 16.6%.

Turning to `CCN1CCCCC1C(=O)Nc1cccc(-c2nnc[nH]2)c1` (stereo not given), the INHIBITION is listed as 19.7%.

As to `CCS(=O)(=O)NCC1Cn2nnc(-c3cccc(C)c3)c2CO1` (stereo not given), the INHIBITION is recorded as 50.3%.

With `CCn1nc(C)c2ncnc(NCCN3CCOCC3)c21`, the INHIBITION came out at 21.7%.

`Cc1cnn(CC2CCCN2C(=O)c2csc(C(C)C)n2)c1` (stereo not given): the INHIBITION is 35.3%.

`Cc1ccc(C)c(OC2CCN(C(=O)NCC(=O)N3CCCC3)CC2)c1`: the INHIBITION was -29.5%.

With `O=C(NCCC(O)c1ccoc1)Nc1cccs1` (stereo not given), the INHIBITION is 13.8%.

In the case of `CC(C)(C)c1n[nH]c(C2CN(C(=O)c3cc(C4CC4)[nH]n3)CCO2)n1` (stereo not given), the INHIBITION is -21.2%.

Regarding `CCC[C@H]1CN(c2nccc(OC)n2)C[C@@H]1NS(=O)(=O)N(C)C`, the INHIBITION is given as 56.6%.

With `O=C(c1ccc(CN2CCCC2)cc1)N1CCCC(n2cccn2)C1` (stereo not given), the INHIBITION is listed as 11.7%.

With `CCc1nnc(CN2CCCCC2Cn2nc(C)nc2C)o1` (stereo not given), the INHIBITION stood at 22.3%.

For `CN(C)CCn1c2c(ccc1=O)CC(NC(=O)NC1CCCC1)CC2` (stereo not given), the INHIBITION is recorded as 39.5%.

For `Cc1ccsc1C(=O)N1C[C@@H](C(=O)O)[C@H](C(C)C)C1`, the INHIBITION is given as 24.4%.

Take `COCCC(=O)N[C@H]1CN(c2nc(C)c3c(n2)CCCC3)C[C@@H]1C1CC1`: the INHIBITION worked out at 20.4%.

Turning to `O=C(c1cc(Cl)c2c(c1)OCCCO2)N(CC1CCOC1)C1CC1` (stereo not given), the INHIBITION was found to be 30.9%.

Take `CCc1cc(N2CCC(NC(=O)CCC3CCCO3)CC2)ncn1` (stereo not given): the INHIBITION was determined as 37.6%.

For `NC(=O)Nc1cccc(Oc2ccccn2)c1`, the INHIBITION is listed as -1.58%.

As to `NC(=O)CCSc1ccccc1NCc1ccc(Cl)s1`, the INHIBITION was found to be 75.7%.

As to `Cc1cccc(C)c1OCCNC(=O)C(C)n1cncn1` (stereo not given), the INHIBITION came out at -42.3%.

Consider `CS(=O)(=O)NCc1cnc2n1CCN(Cc1ccsc1)CC2`, for which the INHIBITION is reported as 30.1%.

In the case of `Cc1noc(C2CCCN(C(=O)c3cc(Cl)cn3C)C2)n1` (stereo not given), the INHIBITION is 46.4%.

Take `O=C(O)c1c(-c2ccncc2)ncc2c1CCN(CC1CCOC1)C2` (stereo not given): the INHIBITION is given as 34.9%.

Regarding `O=C1[C@H]2CN(c3ncccn3)C[C@H]2CN1CC1CC1`, the INHIBITION is given as 64.2%.

Take `O=C(NCc1ccc2c(c1)OCO2)c1ccc(N2CCCCCC2)nc1`: the INHIBITION is -4.99%.

In the case of `CN(Cc1ccccc1)CC(O)Cn1cnc2ccsc2c1=O` (stereo not given), the INHIBITION was 56.6%.

As to `N#CC1(C(=O)N2Cc3cc(-c4cc[nH]n4)ccc3C2c2cnco2)CC1` (stereo not given), the INHIBITION amounted to -18.3%.

With `CC(C)n1ccnc1C1CCCN(c2ccnc3ccccc23)C1` (stereo not given), the INHIBITION was found to be 71.3%.

Turning to `CC(=O)NCc1cc2n(n1)CCN(Cc1cccc(CCN)c1)C2`, the INHIBITION was determined as -7.53%.

Regarding `Cc1cccc(S(=O)(=O)NC(=O)CN(C)Cc2ccccc2)c1`, the INHIBITION came to 55.1%.

For the compound `Cc1cc(NC(=O)NCC(O)c2ccc(F)c(F)c2)n(C)n1` (stereo not given), the INHIBITION is listed as 21.8%.

Regarding `c1sc(C2CCCCC2)nc1CN1CCn2c(nnc2C2CC2)C1`, the INHIBITION is 38.8%.

Regarding `CCN(CC)S(=O)(=O)N1CCCC(c2cccc(C(=O)O)c2)C1` (stereo not given), the INHIBITION was found to be -31.5%.

For `CS(=O)(=O)N1CCOCC12CCN(c1nncs1)CC2`, the INHIBITION was 26.5%.

Regarding `Cc1cc(-c2cnc(NCc3ccccn3)nc2C(C)C)on1`, the INHIBITION amounted to 24.4%.

As for `CNc1ccnc(N2C[C@@H](C)[C@](O)(C3CC3)C2)n1`, the INHIBITION is recorded as 39.9%.

As for `O=C(C1CCOC1)N1Cc2ccccc2OC2(CCOCC2)C1` (stereo not given), the INHIBITION is 12.8%.

For the compound `O=C(NCCn1nc(C2CCNC2)c2cccnc21)C1CCC1` (stereo not given), the INHIBITION is on record as 13.5%.

Source of the values: ChEMBL document CHEMBL4513216, “Probing the Open Global Health Chemical Diversity Library for Multistage-Active Starting Points for Next-Generation Antimalarials” (ACS Infect Dis, 2020).
